# Data: paper PMC7862700, “An all-to-all approach to the identification of sequence-specific readers for epigenetic DNA modifications on cytosine”
# How the values were obtained:
# Test in all cases: DAPPL (digital affinity profiling via proximity ligation, sequencing); 10 mM Tris-HCl pH 7.5, 50 mM NaCl, 1 mM DTT, 4% glycerol, room temperature, 30 min; GST-TFs on glutathione beads, 16-mer random dsDNA library, 0.1% formaldehyde crosslink after washing; high values mean tight binding
# FLI1 = target: T1, FLI1 (Homo sapiens, UniProt Q01543 1-452); details: protein: recombinant; tags: N-terminal GST; dsDNA, one strand shown
# T1 sequence: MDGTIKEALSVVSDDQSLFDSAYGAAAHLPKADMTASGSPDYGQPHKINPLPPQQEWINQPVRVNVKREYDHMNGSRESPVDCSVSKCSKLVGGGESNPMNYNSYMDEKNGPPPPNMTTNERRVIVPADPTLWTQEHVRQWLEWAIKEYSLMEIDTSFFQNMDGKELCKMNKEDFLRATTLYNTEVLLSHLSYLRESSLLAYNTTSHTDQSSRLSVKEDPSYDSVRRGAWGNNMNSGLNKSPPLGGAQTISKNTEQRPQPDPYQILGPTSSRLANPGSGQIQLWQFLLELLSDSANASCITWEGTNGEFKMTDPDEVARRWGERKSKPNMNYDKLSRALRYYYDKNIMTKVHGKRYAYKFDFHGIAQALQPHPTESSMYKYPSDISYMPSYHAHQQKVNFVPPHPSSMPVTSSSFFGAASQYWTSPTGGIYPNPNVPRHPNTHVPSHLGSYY
# Summary of the method: (§1)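 Human transcription factors fused to GST were expressed in yeast, captured on glutathione beads, given DNA barcodes and pooled with a GST-only negative control. Pools were incubated with 200 nmole of a 16-mer random double-stranded DNA library in Tris/NaCl/DTT/glycerol buffer at room temperature for 30 min. They were then washed, crosslinked with 0.1% formaldehyde, proximity-ligated (BsaI/T4 ligase, 1 h, 37 °C), PCR-amplified and sequenced on an Illumina NextSeq500. Binding signal is each 6-mer's read frequency for a factor divided by its frequency for the GST control.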
# ELK1 = target: T2, ELK1 (Homo sapiens, UniProt P19419 1-428); details: protein: recombinant; tags: N-terminal GST; dsDNA, one strand shown
# T2 sequence: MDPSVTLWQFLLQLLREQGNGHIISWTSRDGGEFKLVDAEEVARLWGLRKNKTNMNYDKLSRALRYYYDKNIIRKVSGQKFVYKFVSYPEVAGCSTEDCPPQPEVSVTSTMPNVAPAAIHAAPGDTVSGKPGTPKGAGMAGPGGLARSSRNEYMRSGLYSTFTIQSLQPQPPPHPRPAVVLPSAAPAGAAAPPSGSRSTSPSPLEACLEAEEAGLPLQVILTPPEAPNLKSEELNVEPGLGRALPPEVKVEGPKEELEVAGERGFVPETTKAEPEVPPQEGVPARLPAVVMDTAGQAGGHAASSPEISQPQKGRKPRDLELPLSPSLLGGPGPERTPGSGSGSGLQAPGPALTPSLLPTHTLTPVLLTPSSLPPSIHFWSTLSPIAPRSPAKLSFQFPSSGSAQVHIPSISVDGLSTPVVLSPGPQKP
# Summary of the method: as §1
# GABPA = target: T3, GABPA (Homo sapiens, UniProt Q06546 1-454); details: protein: recombinant; tags: N-terminal GST; dsDNA, one strand shown
# T3 sequence: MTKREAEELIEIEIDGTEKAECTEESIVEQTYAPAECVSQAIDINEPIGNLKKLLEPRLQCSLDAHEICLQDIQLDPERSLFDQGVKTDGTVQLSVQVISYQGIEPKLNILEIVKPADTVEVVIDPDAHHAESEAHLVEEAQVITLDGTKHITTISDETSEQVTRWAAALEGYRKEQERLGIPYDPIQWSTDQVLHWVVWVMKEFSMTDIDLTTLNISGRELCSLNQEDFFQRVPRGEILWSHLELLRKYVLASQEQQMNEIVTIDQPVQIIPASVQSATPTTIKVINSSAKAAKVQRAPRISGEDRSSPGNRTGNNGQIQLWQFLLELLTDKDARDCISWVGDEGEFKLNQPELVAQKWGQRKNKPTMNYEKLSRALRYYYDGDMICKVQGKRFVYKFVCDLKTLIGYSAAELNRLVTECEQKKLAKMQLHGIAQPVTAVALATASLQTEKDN
# Summary of the method: as §1
# ERG = target: T4, ERG (Homo sapiens, UniProt P11308 1-479); details: protein: recombinant; tags: N-terminal GST; dsDNA, one strand shown
# T4 sequence: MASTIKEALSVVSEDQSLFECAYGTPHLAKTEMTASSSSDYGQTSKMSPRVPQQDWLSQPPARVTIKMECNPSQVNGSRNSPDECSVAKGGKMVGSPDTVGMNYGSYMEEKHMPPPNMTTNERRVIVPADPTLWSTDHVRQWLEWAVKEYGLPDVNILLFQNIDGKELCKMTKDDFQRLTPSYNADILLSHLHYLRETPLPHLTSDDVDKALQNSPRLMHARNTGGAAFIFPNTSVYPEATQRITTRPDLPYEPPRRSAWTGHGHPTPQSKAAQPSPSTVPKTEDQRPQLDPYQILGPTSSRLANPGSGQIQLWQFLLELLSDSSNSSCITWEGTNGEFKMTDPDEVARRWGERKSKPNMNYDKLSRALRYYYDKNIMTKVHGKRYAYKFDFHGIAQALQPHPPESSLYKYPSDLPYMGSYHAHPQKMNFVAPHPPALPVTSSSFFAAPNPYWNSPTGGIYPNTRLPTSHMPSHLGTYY
# Summary of the method: as §1
# ELF1 = ELF1 (Homo sapiens, UniProt P32519 1-619); details: protein: recombinant; tags: N-terminal GST; dsDNA, one strand shown
# Sequence of ELF1 (P32519 whole entry): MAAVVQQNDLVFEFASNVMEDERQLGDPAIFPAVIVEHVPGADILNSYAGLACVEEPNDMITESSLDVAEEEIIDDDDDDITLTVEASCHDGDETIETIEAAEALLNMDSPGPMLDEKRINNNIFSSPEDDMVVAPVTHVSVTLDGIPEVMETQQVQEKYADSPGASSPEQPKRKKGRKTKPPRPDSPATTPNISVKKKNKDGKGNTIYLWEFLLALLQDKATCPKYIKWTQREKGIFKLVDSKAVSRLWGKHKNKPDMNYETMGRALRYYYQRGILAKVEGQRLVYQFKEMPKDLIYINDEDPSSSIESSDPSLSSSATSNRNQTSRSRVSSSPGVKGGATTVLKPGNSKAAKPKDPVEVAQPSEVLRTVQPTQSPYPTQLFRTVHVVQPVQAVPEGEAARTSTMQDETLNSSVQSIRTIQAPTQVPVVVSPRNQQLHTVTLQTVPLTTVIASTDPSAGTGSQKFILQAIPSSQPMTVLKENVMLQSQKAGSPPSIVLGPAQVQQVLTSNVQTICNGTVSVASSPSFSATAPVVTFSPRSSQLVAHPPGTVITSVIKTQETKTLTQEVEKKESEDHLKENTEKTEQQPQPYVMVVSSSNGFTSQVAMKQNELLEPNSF
# Summary of the method: as §1
# EHF = target: T5, EHF (Homo sapiens, UniProt Q9NZC4 1-300); details: protein: recombinant; tags: N-terminal GST; dsDNA, one strand shown
# T5 sequence: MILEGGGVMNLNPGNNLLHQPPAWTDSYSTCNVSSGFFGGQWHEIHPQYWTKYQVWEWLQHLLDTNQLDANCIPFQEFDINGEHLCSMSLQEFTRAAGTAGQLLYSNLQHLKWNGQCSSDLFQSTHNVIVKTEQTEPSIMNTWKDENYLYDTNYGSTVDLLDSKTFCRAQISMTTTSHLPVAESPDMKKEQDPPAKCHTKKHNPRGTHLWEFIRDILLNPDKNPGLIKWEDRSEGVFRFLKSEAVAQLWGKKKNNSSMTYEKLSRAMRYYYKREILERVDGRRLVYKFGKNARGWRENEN
# Summary of the method: as §1
# SPI1 = SPI1 (Homo sapiens, UniProt P17947 1-270); details: protein: recombinant; tags: N-terminal GST; dsDNA, one strand shown
# Summary of the method: as §1
# SPIB = SPIB (Homo sapiens, UniProt Q01892 1-262); details: protein: recombinant; tags: N-terminal GST; dsDNA, one strand shown
# Sequence of SPIB (Q01892 whole entry): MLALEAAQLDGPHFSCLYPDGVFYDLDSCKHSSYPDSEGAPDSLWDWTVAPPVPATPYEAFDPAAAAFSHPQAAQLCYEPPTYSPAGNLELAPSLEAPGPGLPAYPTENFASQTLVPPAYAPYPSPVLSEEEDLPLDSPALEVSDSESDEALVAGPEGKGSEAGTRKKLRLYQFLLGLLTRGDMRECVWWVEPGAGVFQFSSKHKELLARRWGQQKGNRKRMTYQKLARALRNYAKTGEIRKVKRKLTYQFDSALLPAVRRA
# Summary of the method: as §1
# ELK3 = target: T6, ELK3 (Homo sapiens, UniProt P41970 1-407); details: protein: recombinant; tags: N-terminal GST; dsDNA, one strand shown
# T6 sequence: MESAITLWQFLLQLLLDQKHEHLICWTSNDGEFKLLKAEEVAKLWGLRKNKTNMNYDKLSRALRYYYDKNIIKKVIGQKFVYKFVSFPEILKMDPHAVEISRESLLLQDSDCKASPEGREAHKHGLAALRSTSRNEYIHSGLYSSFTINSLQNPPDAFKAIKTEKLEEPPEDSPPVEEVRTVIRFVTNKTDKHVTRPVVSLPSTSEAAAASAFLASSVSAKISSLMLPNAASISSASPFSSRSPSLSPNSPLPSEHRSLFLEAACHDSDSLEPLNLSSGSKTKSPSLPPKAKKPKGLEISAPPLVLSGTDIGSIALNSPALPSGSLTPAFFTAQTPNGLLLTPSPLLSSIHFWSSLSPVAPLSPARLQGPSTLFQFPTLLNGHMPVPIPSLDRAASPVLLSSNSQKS
# Summary of the method: as §1
# FEV = target: T7, FEV (Homo sapiens, UniProt Q99581 1-238); details: protein: recombinant; tags: N-terminal GST; dsDNA, one strand shown
# T7 sequence: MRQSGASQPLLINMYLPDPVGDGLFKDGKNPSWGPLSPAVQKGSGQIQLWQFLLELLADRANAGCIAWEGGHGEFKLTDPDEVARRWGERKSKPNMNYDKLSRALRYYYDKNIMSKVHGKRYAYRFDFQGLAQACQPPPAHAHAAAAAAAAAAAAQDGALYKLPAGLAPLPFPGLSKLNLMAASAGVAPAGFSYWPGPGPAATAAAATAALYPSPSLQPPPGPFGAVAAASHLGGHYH
# Summary of the method: as §1
# ETV5 = ETV5 (Homo sapiens, UniProt P41161 1-510); details: protein: recombinant; tags: N-terminal GST; dsDNA, one strand shown
# Sequence of ETV5 (P41161 whole entry): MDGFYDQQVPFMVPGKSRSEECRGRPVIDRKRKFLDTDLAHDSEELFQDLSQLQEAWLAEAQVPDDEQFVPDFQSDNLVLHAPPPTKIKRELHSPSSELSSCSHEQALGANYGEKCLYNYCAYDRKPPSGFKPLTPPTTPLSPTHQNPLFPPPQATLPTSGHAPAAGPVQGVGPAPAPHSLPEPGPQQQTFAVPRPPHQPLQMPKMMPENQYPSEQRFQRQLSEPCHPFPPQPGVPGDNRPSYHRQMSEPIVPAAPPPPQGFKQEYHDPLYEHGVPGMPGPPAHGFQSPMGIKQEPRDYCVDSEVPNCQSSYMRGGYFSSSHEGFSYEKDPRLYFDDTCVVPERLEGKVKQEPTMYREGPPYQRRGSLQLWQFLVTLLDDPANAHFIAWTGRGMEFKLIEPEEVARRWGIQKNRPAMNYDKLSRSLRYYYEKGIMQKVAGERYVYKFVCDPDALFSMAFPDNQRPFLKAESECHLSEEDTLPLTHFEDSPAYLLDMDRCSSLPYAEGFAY
# Summary of the method: as §1
# HSF1 = HSF1 (Homo sapiens, UniProt Q00613 1-529); details: protein: recombinant; tags: N-terminal GST; chain copies: 3; dsDNA, one strand shown
# Sequence of HSF1 (Q00613 whole entry): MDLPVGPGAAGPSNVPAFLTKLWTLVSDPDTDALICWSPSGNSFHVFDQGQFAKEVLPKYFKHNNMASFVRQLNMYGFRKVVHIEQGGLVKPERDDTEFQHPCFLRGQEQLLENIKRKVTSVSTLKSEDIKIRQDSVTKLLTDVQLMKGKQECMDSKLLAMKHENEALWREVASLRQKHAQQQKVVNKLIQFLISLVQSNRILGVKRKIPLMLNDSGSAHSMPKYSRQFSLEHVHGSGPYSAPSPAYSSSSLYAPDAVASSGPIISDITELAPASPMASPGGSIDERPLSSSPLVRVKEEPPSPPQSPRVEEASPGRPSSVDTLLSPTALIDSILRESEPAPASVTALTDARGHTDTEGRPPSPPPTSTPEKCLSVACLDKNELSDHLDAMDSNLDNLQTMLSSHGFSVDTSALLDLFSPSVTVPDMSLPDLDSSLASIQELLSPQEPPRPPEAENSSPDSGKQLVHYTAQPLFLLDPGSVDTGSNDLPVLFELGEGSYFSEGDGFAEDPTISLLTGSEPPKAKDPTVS
# Summary of the method: as §1
# SPIC = target: T8, SPIC (Homo sapiens, UniProt Q8N5J4 1-248); details: protein: recombinant; tags: N-terminal GST; dsDNA, one strand shown
# T8 sequence: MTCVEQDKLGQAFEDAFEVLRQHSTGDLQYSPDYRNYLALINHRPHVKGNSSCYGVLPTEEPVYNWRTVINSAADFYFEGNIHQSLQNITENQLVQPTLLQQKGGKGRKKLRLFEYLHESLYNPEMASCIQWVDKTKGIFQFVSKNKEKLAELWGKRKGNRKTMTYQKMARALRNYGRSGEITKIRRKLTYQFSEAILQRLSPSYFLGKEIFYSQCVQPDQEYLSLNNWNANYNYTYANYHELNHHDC
# Summary of the method: as §1
# ELF4 = ELF4 (Homo sapiens, UniProt Q99607 1-663); details: protein: recombinant; tags: N-terminal GST; dsDNA, one strand shown
# Sequence of ELF4 (Q99607 whole entry): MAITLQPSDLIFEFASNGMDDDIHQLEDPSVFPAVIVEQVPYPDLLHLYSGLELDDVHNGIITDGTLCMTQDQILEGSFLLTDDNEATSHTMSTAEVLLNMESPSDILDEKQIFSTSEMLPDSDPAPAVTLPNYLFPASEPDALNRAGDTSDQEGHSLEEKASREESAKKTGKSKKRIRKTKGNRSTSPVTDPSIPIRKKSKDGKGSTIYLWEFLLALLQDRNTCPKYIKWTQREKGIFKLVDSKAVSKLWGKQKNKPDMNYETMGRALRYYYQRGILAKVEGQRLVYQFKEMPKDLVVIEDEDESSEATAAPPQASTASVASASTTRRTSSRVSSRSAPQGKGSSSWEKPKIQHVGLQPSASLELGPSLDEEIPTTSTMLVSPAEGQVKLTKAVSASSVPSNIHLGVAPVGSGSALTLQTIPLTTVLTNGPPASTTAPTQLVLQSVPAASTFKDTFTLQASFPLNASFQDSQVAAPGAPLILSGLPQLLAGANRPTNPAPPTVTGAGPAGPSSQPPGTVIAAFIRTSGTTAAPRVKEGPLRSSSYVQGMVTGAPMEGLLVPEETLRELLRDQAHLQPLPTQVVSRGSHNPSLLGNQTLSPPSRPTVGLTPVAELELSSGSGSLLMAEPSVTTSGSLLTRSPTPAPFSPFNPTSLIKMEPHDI
# Summary of the method: as §1
# ELK4 = target: T9, ELK4 (Homo sapiens, UniProt P28324-2 1-405); details: protein: recombinant; tags: N-terminal GST; dsDNA, one strand shown
# T9 sequence: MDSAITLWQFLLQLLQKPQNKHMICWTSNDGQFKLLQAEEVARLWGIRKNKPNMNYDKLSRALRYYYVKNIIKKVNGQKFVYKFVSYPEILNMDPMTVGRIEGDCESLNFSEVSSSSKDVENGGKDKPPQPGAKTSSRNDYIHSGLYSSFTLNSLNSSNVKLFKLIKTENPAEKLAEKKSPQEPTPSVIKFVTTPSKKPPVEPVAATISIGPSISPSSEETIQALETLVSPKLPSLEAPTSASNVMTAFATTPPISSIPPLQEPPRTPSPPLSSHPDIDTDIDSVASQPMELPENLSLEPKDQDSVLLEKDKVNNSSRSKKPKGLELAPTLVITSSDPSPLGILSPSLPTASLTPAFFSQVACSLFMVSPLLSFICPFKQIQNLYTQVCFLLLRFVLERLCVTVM
# Summary of the method: as §1
# ETV2 = target: T10, ETV2 (Homo sapiens, UniProt O00321 1-342); details: protein: recombinant; tags: N-terminal GST; dsDNA, one strand shown
# T10 sequence: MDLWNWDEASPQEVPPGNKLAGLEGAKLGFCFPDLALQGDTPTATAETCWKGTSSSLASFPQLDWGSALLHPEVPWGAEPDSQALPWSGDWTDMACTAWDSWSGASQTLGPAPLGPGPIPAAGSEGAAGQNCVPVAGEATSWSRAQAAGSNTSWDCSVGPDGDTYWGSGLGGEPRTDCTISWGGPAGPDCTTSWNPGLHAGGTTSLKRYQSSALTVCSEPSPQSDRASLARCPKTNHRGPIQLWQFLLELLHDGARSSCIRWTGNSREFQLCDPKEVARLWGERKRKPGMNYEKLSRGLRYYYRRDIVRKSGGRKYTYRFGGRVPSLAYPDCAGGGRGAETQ
# Summary of the method: as §1
# ELF3 = target: T11, ELF3 (Homo sapiens, UniProt P78545 1-371); details: protein: recombinant; tags: N-terminal GST; dsDNA, one strand shown
# T11 sequence: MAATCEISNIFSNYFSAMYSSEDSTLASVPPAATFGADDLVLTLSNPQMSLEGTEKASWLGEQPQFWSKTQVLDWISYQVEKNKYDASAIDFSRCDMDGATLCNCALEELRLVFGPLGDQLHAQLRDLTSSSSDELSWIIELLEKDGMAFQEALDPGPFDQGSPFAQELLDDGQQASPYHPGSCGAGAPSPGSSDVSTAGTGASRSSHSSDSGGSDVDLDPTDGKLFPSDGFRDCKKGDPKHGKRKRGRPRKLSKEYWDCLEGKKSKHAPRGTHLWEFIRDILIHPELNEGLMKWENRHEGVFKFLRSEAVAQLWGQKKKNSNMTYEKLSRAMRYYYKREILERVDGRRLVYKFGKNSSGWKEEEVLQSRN
# Summary of the method: as §1
# CRX = CRX (Homo sapiens, UniProt O43186 1-299); details: protein: recombinant; tags: N-terminal GST; dsDNA, one strand shown
# Sequence of CRX (O43186 whole entry): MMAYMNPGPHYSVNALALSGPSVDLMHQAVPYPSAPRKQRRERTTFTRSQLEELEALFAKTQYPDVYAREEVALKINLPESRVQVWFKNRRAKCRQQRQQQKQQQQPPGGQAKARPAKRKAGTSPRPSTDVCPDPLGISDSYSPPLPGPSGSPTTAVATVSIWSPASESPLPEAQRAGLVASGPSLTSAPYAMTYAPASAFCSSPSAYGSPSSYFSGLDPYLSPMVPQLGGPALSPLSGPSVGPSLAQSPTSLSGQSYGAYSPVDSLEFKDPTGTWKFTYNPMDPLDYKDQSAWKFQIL
# Summary of the method: as §1
# ETV1 = ETV1 (Homo sapiens, UniProt P50549 1-477); details: protein: recombinant; tags: N-terminal GST; dsDNA, one strand shown
# Sequence of ETV1 (P50549 whole entry): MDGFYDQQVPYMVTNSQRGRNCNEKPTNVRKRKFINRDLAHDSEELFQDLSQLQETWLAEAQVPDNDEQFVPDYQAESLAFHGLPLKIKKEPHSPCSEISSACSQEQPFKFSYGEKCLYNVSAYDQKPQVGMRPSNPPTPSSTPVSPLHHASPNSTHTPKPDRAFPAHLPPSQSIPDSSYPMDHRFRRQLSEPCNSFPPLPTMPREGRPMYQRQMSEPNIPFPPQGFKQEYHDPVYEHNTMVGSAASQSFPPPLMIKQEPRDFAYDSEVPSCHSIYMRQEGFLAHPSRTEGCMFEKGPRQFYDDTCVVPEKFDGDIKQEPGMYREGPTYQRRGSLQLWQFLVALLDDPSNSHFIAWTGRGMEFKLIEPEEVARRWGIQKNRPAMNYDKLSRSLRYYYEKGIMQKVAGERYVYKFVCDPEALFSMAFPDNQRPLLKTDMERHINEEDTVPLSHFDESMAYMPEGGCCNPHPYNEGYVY
# Summary of the method: as §1
sequence,measurement,setting,value
AGCACT,binding signal,FLI1,"1.38 fold enrichment (6-mer frequency, TF over GST control)"
same,binding signal,ELK1,"1.52 fold enrichment (6-mer frequency, TF over GST control)"
same,binding signal,GABPA,"1.41 fold enrichment (6-mer frequency, TF over GST control)"
same,binding signal,ERG,"1.48 fold enrichment (6-mer frequency, TF over GST control)"
same,binding signal,ELF1,"1.4 fold enrichment (6-mer frequency, TF over GST control)"
same,binding signal,EHF,"1.36 fold enrichment (6-mer frequency, TF over GST control)"
same,binding signal,SPI1,"1.4 fold enrichment (6-mer frequency, TF over GST control)"
same,binding signal,SPIB,"1.44 fold enrichment (6-mer frequency, TF over GST control)"
same,binding signal,ELK3,"1.62 fold enrichment (6-mer frequency, TF over GST control)"
same,binding signal,FEV,"1.51 fold enrichment (6-mer frequency, TF over GST control)"
same,binding signal,ETV5,"1.37 fold enrichment (6-mer frequency, TF over GST control)"
same,binding signal,HSF1,"1.19 fold enrichment (6-mer frequency, TF over GST control)"
same,binding signal,SPIC,"1.32 fold enrichment (6-mer frequency, TF over GST control)"
same,binding signal,ELF4,"1.44 fold enrichment (6-mer frequency, TF over GST control)"
same,binding signal,ELK4,"1.31 fold enrichment (6-mer frequency, TF over GST control)"
same,binding signal,ETV2,"1.46 fold enrichment (6-mer frequency, TF over GST control)"
same,binding signal,ELF3,"1.26 fold enrichment (6-mer frequency, TF over GST control)"
same,binding signal,CRX,"1.18 fold enrichment (6-mer frequency, TF over GST control)"
same,binding signal,ETV1,"1.36 fold enrichment (6-mer frequency, TF over GST control)"
